G9a block = qHTS Assay for Inhibitors of Histone Lysine Methyltransferase G9a. G9a H3K9 monomethylation, AlphaScreen, 2 h. Potency, µM (highest dose often 102 µM), actives largely listed as inhibitors. actives 8.8% (n = 350,000). AID 504332, 2011. Histone-lysine N-methyltransferase EHMT2 (Homo sapiens), Q96KQ7; further: nearly all actives have a fitted effect of over 75% in size
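G9a (20 nM) was preincubated 15 min with compound, then reacted 2 h at room temperature with 500 nM biotin-H3K9 peptide and 20 µM SAM. Monomethyl-H3K9 detected by AlphaScreen using anti-H3K9me1 antibody.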
HP1b chromo inh = HTS for Inhibitors of HP1-beta Chromodomain Interactions with Methylated Histone Tails; Chromobox protein homolog 1 (Homo sapiens), P83916; AlphaScreen HP1-beta / biotin-H3K9me3 peptide binding; Potency, µM (titrated, usually from 114 µM), usual class: inhibitors; actives 0.56% (n = 390,000); AID 540317, 2011; further: nearly all actives have a fitted effect of over 70% in size
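Compound inhibition of the preformed complex between 50 nM HP1-beta and 50 nM biotinylated H3K9me3 peptide was read by AlphaScreen. Buffer was PBS pH 7.4 with 0.01% Tween-20. Incubations ran 30 min at room temperature, with 10 ug/mL donor/acceptor beads.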
TDP1 inh = qHTS Assay for Inhibitors of Tyrosyl-DNA Phosphodiesterase (TDP1). AID 485290, 2010. Tyrosyl-DNA phosphodiesterase 1 (Homo sapiens), Q9NUW8. recombinant TDP1, AlphaScreen DNA substrate cleavage. actives 0.28% (n = 350,000). Potency, µM (titrated, usually from 130 µM), usual class: inhibitors; further: nearly all actives have a fitted effect of over 40% in size
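Recombinant E. coli-expressed Tdp1 (1 nM) preincubated with compound 15 min at RT, then 5'-biotin/3'-phosphotyrosine-FITC DNA substrate (15 nM) added for 5 min. AlphaScreen beads (10 ug/ml) added, 10 min RT; tyrosine-FITC cleavage read as signal loss.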
JMJD2A Tudor inh = qHTS Assay for Inhibitors of JMJD2A-Tudor Domain; actives 4.4% (n = 390,000); Potency, µM (series often up to 114 µM), usual class: inhibitors; Lysine-specific demethylase 4A (Homo sapiens), O75164; AID 504339, 2011; AlphaScreen JMJD2A-Tudor / H3K4me3 peptide binding; further: nearly all actives have a fitted effect of over 50% in size
BAZ2B inh = qHTS Assay for Inhibitors of BAZ2B | AlphaScreen BAZ2B-H3K14Ac peptide displacement | Bromodomain adjacent to zinc finger domain protein 2B (Homo sapiens), Q9UIF8 | Potency, µM (highest dose often 114 µM), most hits filed as inhibitors | actives 4.4% (n = 360,000); further: nearly all actives have a fitted effect of over 60% in size
Target sequence (Q9UIF8 whole entry, looked up, the tested form may be a part): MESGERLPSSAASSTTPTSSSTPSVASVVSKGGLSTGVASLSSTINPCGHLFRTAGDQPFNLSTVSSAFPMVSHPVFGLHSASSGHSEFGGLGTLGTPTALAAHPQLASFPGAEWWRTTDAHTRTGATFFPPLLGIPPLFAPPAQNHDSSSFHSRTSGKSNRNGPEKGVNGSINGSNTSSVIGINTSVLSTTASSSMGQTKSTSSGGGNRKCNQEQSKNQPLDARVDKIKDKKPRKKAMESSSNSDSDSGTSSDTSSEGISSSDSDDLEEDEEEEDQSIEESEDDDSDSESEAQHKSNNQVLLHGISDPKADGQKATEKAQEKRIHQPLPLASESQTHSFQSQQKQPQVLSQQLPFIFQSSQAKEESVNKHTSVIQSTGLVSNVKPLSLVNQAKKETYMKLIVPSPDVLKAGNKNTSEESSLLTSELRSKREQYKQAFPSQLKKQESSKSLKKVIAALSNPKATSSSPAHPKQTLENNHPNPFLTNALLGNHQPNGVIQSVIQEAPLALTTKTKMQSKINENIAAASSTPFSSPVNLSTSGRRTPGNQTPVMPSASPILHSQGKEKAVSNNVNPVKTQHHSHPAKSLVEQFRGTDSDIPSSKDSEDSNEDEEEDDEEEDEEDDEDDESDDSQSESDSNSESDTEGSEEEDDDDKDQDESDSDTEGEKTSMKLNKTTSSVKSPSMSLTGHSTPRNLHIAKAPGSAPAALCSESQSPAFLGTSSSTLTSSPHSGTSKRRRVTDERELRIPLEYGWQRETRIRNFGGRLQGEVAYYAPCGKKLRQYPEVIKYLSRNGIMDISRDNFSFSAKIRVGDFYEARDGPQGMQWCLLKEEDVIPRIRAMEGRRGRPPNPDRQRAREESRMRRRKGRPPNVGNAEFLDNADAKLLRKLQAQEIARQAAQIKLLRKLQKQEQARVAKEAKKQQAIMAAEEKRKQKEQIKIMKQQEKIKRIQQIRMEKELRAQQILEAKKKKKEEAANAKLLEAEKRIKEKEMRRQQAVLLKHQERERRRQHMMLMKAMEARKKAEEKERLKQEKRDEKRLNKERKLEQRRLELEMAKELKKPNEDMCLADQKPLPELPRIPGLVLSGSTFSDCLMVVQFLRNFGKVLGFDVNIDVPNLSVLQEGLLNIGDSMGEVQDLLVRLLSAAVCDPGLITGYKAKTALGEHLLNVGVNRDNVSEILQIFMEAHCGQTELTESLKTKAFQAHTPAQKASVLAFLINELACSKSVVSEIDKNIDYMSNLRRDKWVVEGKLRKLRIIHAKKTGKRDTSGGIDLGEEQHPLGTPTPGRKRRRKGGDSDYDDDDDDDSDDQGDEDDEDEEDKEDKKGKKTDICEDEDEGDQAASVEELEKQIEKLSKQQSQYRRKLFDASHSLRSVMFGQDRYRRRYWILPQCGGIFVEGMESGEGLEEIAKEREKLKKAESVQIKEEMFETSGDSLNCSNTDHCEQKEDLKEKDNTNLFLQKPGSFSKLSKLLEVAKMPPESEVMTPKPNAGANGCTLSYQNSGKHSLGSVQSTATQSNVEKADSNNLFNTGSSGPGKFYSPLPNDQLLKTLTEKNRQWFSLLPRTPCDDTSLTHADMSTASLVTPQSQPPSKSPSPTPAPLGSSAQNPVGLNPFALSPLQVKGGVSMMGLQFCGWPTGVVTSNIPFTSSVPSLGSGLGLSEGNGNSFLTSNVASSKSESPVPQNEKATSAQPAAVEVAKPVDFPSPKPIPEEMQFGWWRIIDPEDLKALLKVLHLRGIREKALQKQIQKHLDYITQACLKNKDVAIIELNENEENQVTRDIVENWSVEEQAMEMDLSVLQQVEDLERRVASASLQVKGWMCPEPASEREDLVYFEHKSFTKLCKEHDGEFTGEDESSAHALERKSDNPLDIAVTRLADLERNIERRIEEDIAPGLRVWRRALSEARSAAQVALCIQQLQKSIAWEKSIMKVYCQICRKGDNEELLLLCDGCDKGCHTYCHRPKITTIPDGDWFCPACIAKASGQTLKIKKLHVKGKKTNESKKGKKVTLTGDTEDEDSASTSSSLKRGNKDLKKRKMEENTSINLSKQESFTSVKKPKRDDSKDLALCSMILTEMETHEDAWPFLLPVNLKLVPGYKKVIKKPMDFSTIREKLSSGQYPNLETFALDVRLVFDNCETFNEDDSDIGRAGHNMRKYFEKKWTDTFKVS
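Inhibition is scored as reduced AlphaScreen emission. The BAZ2B/b-H3(5-23)K14Ac complex (50 nM each) in PBS pH 7.4, 0.01% Tween-20 meets compound (up to 110 uM) for 30 min at RT before bead addition.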
Sfp inh = qHTS Assay for Inhibitors of Bacillus subtilis Sfp phosphopantetheinyl transferase (PPTase) | 4'-phosphopantetheinyl transferase ffp (Bacillus subtilis), Q9F4F7 | Biochemical Sfp PPTase activity, qHTS | Potency, µM, usual class: inhibitors | actives 3.5% (n = 310,000) | AID 1490, 2009;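 further: the enzyme is Sfp with the accession as filed and its product quenches rhodamine fluorescence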
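With Hepes-Na pH 7.6 buffer containing 10 mM MgCl2, Sfp (15 nM) modified BHQ-2-YbbR (12.5 uM) using rhodamine-CoA (5 uM). Two reads 30 minutes apart at 525/598 nm yielded each well's rate.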
Large screens that a line does not name were inactive; ! = repeats disagree. Only some compounds are listed: those with a hit (about 12% of all), similar ones and a draw of the others. The call rests on the fitted dose curve; in most records, active means well fitted curve in the direction sought with a large enough effect; inconclusive means small, poorly fitted or top-dose-only effect, or another doubt; inactive means no such curve, though single readings can be large; an effect the other way counts as inactive or inconclusive.

CC(C)Oc1ccc(CNC(=O)Cc2ccc(NC(=O)N3CCSc4ncccc43)cc2)cc1	none (no result: Sfp inh)
CCOC(=O)COc1ccccc1C1C(C(=O)OC)=C(C)NC2=C1C(=O)c1ccccc12 (configuration not stated)	G9a block 13µM, HP1b chromo inh inconclusive, JMJD2A Tudor inh 40µM, BAZ2B inh 40µM (no result: TDP1 inh, Sfp inh)
Cc1nc(C)c(-c2ccc(SCC(=O)Nc3ccccc3)nn2)s1	G9a block 79µM
Cc1ccc(C)c(S(=O)(=O)NCC(c2ccc3c(c2)OCO3)N2CCOCC2)c1 (configuration not stated)	none (no result: TDP1 inh, Sfp inh)
Nc1ccc(C#Cc2ccccc2)cc1	none
CCc1nnc(NC(=O)CN2CCN(Cc3cccc(OC)c3)CC2)s1	none
Cc1ccc(C)c(-n2c(SCC(N)=O)nnc2-c2ccccn2)c1	G9a block inconclusive, JMJD2A Tudor inh 79.4µM, BAZ2B inh 17.8µM
COC(=O)N=Nc1c(O)[nH]c2ccc(Br)cc12	none
O=C1c2cccc3c([N+](=O)[O-])ccc(c23)C(=O)N1c1ccccn1	G9a block 71µM, BAZ2B inh inconclusive
COc1ccc(N2CCN(C(=O)c3ccccc3NC(=O)c3ccccc3)CC2)cc1	G9a block 45µM
Cc1ccc(CN2CCN(Cc3ccc4cccc(F)c4n3)CC2CCO)cc1 (configuration not stated)	none (no result: G9a block, TDP1 inh)
FC(F)(F)c1ccccc1C1C2=C(Nc3ncnn31)c1ccccc1CCC2 (configuration not stated)	G9a block inconclusive, Sfp inh 28.2µM (no result: HP1b chromo inh, JMJD2A Tudor inh)
O=C(COC(=O)c1cncc(Br)c1)NCc1ccc2c(c1)OCO2	none
CCn1c(CC(=O)Nc2cccc(OC)c2)nnc1SCC(=O)Nc1nccs1	G9a block 56µM
CC1C(=O)N2CCCc3cc(NS(=O)(=O)c4ccccc4)cc1c32 (configuration not stated)	G9a block inconclusive (no result: Sfp inh)
CCOC(=O)C1=C(C)NC(=O)NC1c1ccc([N+](=O)[O-])o1 (configuration not stated)	none
O=C(c1cc(COc2ccc(F)cc2F)on1)N1CCN(C2CCCC2)C(=O)C1	none
C/C(=N/Nc1ccccc1[N+](=O)[O-])c1ccc([N+](=O)[O-])cc1	BAZ2B inh inconclusive (no result: TDP1 inh)
Cc1c(C#N)c(O)n(C)c(=O)c1N=Nc1ccc(S(N)(=O)=O)cc1	none
CS(=O)(=O)c1ncc(Cl)c(C(=O)N2CCN(c3cccc(Cl)c3)CC2)n1	G9a block 12.6µM, BAZ2B inh inconclusive (no result: Sfp inh)
CCc1cccc(CC)c1NC(=O)CCS(=O)(=O)c1ccc2c(c1)CCN2C(C)=O	none (no result: BAZ2B inh, Sfp inh)
CCN(CC)C(=O)CSc1nnc(-c2ccccn2)n1-c1ccccc1OC	JMJD2A Tudor inh inconclusive, BAZ2B inh 89.1µM (no result: TDP1 inh)
CCc1ccc(N=C2NC(=O)/C(=C/c3ccc(OCC(=O)O)c(OC)c3)S2)cc1	HP1b chromo inh 44.7µM, JMJD2A Tudor inh 28.2µM, BAZ2B inh 7.08µM (no result: G9a block, TDP1 inh)
COc1ccc2nc3cc(Cl)ccc3c(NCCCN3CCN(CCCNc4c5ccc(Cl)cc5nc5ccc(OC)cc45)CC3)c2c1	none (no result: G9a block, HP1b chromo inh, JMJD2A Tudor inh, BAZ2B inh)
O=C(NCCCN1CCCC1=O)c1ccc2c(=O)n(Cc3ccco3)c(=S)[nH]c2c1	G9a block 10µM, JMJD2A Tudor inh inconclusive, Sfp inh 35µM
Cc1ccc(S(=O)(=O)NC2CCCC2)cc1C(N)=O	none
Cc1ccc(Cl)c2sc(NC(=O)CS(=O)(=O)c3ccc(Cl)cc3)nc12	none (no result: Sfp inh)
Clc1ccc(N=NN2CCOCC2)cc1	G9a block 50µM
CCOc1ccc(C(=O)NCC(c2ccc3c(c2)OCO3)N2CCOCC2)cc1 (configuration not stated)	none (no result: Sfp inh)
COc1ccc([C@@H]2[C@H]3CN(C(C)=O)CC=C3C(C#N)=C(N)C2(C#N)C#N)c2ccccc12	G9a block 45µM
COc1cccc(CNC(=O)c2cccc(NC(=O)c3nsc4ccccc34)c2)c1	none (no result: Sfp inh)
Cc1cccc(NCc2ccc(N(C)C)cc2)n1	G9a block 50µM, HP1b chromo inh inconclusive, JMJD2A Tudor inh 50µM, BAZ2B inh 40µM
O=C(Nc1nc2c(s1)CCCC2)c1ccc(Br)o1	none (no result: BAZ2B inh)
O=C(NN=Cc1ccccc1C(=O)O)C(=O)NN=Cc1ccccc1C(=O)O	JMJD2A Tudor inh 50µM (no result: G9a block, TDP1 inh, BAZ2B inh, Sfp inh)
CCN1C(=O)/C(=C\c2cccc(OC(=O)c3ccco3)c2)SC1=S	HP1b chromo inh inconclusive, JMJD2A Tudor inh inconclusive (no result: TDP1 inh)
COc1cc(OC)c(CN2CCC(Cc3ccccc3)CC2)cc1Br	JMJD2A Tudor inh 25µM, BAZ2B inh 56µM (no result: G9a block, TDP1 inh)
COc1ccc(N2CCN(c3cc(C)c4ccccc4n3)CC2)cc1	G9a block 10µM, HP1b chromo inh inconclusive, JMJD2A Tudor inh inconclusive, BAZ2B inh inconclusive
COc1ccc(NC(=O)C(=O)Nc2cccc3cccnc23)cc1OC	none (no result: G9a block, TDP1 inh)
O=[N+]([O-])c1cc(S(=O)(=O)Oc2ccccc2)ccc1Cl	JMJD2A Tudor inh inconclusive (no result: G9a block, TDP1 inh, BAZ2B inh, Sfp inh)
COCCCN1C(=O)C(=O)/C(=C(/O)c2ccc(C)cc2)C1/C=C/c1ccccc1 (configuration not stated)	G9a block 45µM
Cc1nn(CCc2n[nH]c(=S)n2C)c(C)c1Br	G9a block inconclusive, JMJD2A Tudor inh 7.08µM
CNC(=S)N/N=C/c1ccc(-c2ccc(Cl)c([N+](=O)[O-])c2)o1	TDP1 inh inconclusive, BAZ2B inh 79µM (no result: G9a block)
CN(CC(O)CN)CC(O)CN1CCCCC1 (configuration not stated)	G9a block 3.5µM
O=C(CSc1nc2ccccc2[nH]1)NCC1CCCO1 (configuration not stated)	G9a block 31.6µM

From PubChem BioAssay
